23 compounds from the supplement of paper PMC6279402 can be followed below.

The structures appear in SMILES notation. Structures can show the parent of a compound that is named as a salt. ± gives the standard deviation of the averaged measurements.

For this assay, the system named is A549. The assay can be described thus: relative viability (normalised to negative control = 1, bortezomib = 0) (fraction); higher = less cytotoxic. Particulars: inflammatory serum-free RHB-A with cytokines + LPS; 5 d + 24 h CellTiter-Blue; compound 30 nM; GSK126 pretreatment: 5 uM GSK126. Background: Alamar Blue is a resazurin reagent that responds to reducing activity.
As for `O=C1c2c(O)ccc(O)c2C(=O)c2c(NCCNCCO)ccc(NCCNCCO)c21` [Mitoxantrone; Mitoxantrone dihydrochloride], the relative viability stood at 0.483 ± 0.02.

For `C[C@@H]1CCN(C(=O)CC#N)C[C@@H]1N(C)c1ncnc2[nH]ccc12`, the relative viability came to 1.05 ± 0.18.

For `COc1cc2c(N3CCN(C(=O)Nc4ccc(OC(C)C)cc4)CC3)ncnc2cc1OCCCN1CCCCC1` [Tandutinib (MLN518)], the relative viability stood at 0.74 ± 0.03.

On to `FC(F)(F)c1ccc(/C=C/c2nc(COc3ccc(CCCCn4ccnn4)cc3)co2)cc1` [Mubritinib (TAK 165)], for which the relative viability was 0.798 ± 0.028.

As to `NC(=O)NO` [Hydroxyurea], the relative viability is 0.998 ± 0.13.

Turning to `Cn1nnc2c(C(N)=O)ncn2c1=O` [Temozolomide], the relative viability is 0.831 ± 0.044.

`CN1CC[C@H](c2c(O)cc(O)c3c(=O)cc(-c4ccccc4Cl)oc23)[C@H](O)C1` [Flavopiridol hydrochloride]: the relative viability stood at 0.774 ± 0.011.

`CNC(=O)c1ccc(C)c(-n2c(C)cc(OCc3ccc(F)cc3F)c(Br)c2=O)c1`: the relative viability was 1.15 ± 0.17.

Consider `CCS(=O)(=O)c1cccc(-c2cc(C(=O)NC3CCN(C)CC3)c(C)c3[nH]c4ncc(C)cc4c23)c1`, for which the relative viability was determined as 0.702 ± 0.12.

Consider `Nc1nc2[nH]cc(CCc3ccc(C(=O)N[C@@H](CCC(=O)O)C(=O)O)cc3)c2c(=O)[nH]1` [Pemetrexed; Pemetrexed Disodium], for which the relative viability was found to be 0.89 ± 0.07.

For the compound `CCOc1cc2ncc(C#N)c(Nc3ccc(OCc4ccccn4)c(Cl)c3)c2cc1NC(=O)/C=C/CN(C)C` [Neratinib], the relative viability is 0.713 ± 0.16.

Consider `NC1(c2ccc(-c3nc4ccn5c(=O)[nH]nc5c4cc3-c3ccccc3)cc2)CCC1`, for which the relative viability was 0.679 ± 0.074.

For the compound `S=P(N1CC1)(N1CC1)N1CC1` [Thiotepa], the relative viability is 1.01 ± 0.054.

Consider `COc1cc2c(Oc3ccc4[nH]c(C)cc4c3F)ncnc2cc1OCCCN1CCCC1` [Cediranib(AZD2171)], for which the relative viability came to 0.943 ± 0.053.

Turning to `Cc1ccc(-n2nc(C(C)(C)C)cc2NC(=O)Nc2ccc(OCCN3CCOCC3)c3ccccc23)cc1`, the relative viability was 1.13 ± 0.13.

On to `NC(=O)c1ccc(N(C(N)=O)c2c(F)cccc2F)nc1-c1ccc(F)cc1F`, for which the relative viability amounted to 0.914 ± 0.11.

On to `N#C/C(=C/c1ccc(O)c(O)c1)C(=O)NCc1ccccc1` [AG-490; Tyrphostin AG 490], for which the relative viability amounted to 0.914 ± 0.15.

For `Cc1nc(Nc2ncc(C(=O)Nc3c(C)cccc3Cl)s2)cc(N2CCN(CCO)CC2)n1` [Dasatinib], the relative viability was 0.89 ± 0.089.

`C#Cc1cccc(Nc2ncnc3cc(OCCOC)c(OCCOC)cc23)c1`: the relative viability amounted to 0.81 ± 0.083.

Take `O=C(NOC[C@H](O)CO)c1ccc(F)c(F)c1Nc1ccc(I)cc1F`: the relative viability worked out at 0.213 ± 0.035.

In the case of `CCc1cccc(CC)c1NC(=O)N1Cc2[nH]nc(NC(=O)c3ccc(N4CCN(C)CC4)cc3)c2C1`, the relative viability is 0.891 ± 0.14.

Consider `CCN1CCN(Cc2ccc(-c3cc4c(N[C@H](C)c5ccccc5)ncnc4[nH]3)cc2)CC1`, for which the relative viability came to 0.695 ± 0.092.

`CN(C)c1nc(N(C)C)nc(N(C)C)n1` [Altretamine]: the relative viability was determined as 0.861 ± 0.011.
